Values joined by “and” are separate entries in the source; they are usually repeats but may differ in a detail not shown here. Equal values may be shown once. Results filed as inconclusive are left out. Where a call stands in place of a potency, no number is given. A structure can be active in one record and inactive in another. Active and inactive are the calls of the source. Calls come from the whole dose curve; as a rule, active = well fitted inhibition curve with a large enough effect; inconclusive = small, poorly fitted or top-dose-only effect; inactive = flat fitted curve, though single readings scatter.
Potency is the fitted concentration of half-maximal effect.

A short description of the assay: P-glycoprotein substrates identified in KB-8-5-11 adenocarcinoma cell line, qHTS therapeutic library screen (AID 1346987). Note: nearly all actives have a fitted effect of over 65% in size. The conditions noted are these: KB-8-5-11 (P-gp overexpressing) viability, CellTiter-Glo, 72 h; series mostly up to 44.5 µM. An outline of the steps: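 Luminescence from CellTiter-Glo, read 5 min after addition, quantified survival of KB-8-5-11 (P-gp-overexpressing) cells exposed to compounds for 72 h. AC50 was derived from concentration-response curves.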
`CNCC[C@H](Oc1cccc2ccccc12)c1cccs1`: the Potency entry is “inactive”.
As for `NC(=O)c1cccc(N)c1`, the entry is “inactive”.
As for `N=C(N)c1ccc(OCCCCCOc2ccc(C(=N)N)cc2)cc1`, the entry is “inactive”; as for `CC(C(=O)O)c1ccc2c(c1)CC(=O)c1ccccc1S2` (stereo not given), “inactive”; as for `CC(C)OC(=O)OCOP(=O)(CO[C@H](C)Cn1cnc2c(N)ncnc21)OCOC(=O)OC(C)C`, “inactive”.
The result for `CC1(C)[C@H](C(=O)O)N2C(=O)C[C@H]2S1(=O)=O` reads “inactive”; that for `CCc1cc(C(N)=S)ccn1`, “inactive”.
For the compound `C[C@@H]1CN(c2c(F)c(N)c3c(=O)c(C(=O)O)cn(C4CC4)c3c2F)C[C@H](C)N1`, the Potency entry was “inactive”.
The result for `S=P(N1CC1)(N1CC1)N1CC1` reads “inactive”.
As to `COc1nc(N)nc2c1ncn2[C@@H]1O[C@H](CO)[C@@H](O)[C@@H]1O`, the Potency entry was “inactive”.
The result for `CCCCCCNC(=O)n1cc(F)c(=O)[nH]c1=O` reads 6.51 µM (active); that for `CCN1CCCC1CNC(=O)c1cc(S(N)(=O)=O)ccc1OC` (stereo not given), “inactive”.
The result for `CC[C@H](C)C(=O)O[C@H]1C[C@@H](C)C=C2C=C[C@H](C)[C@H](CC[C@@H]3C[C@@H](O)CC(=O)O3)[C@H]21` reads 18.7 µM (active); that for `COc1ccc(-c2ccc3cc(C(=O)O)ccc3c2)cc1C12CC3CC(CC(C3)C1)C2`, 13 µM (active) and inactive.
As to `CCOC(=O)c1ccc(C#Cc2ccc3c(c2)C(C)(C)CCS3)nc1`, the Potency result is “inactive”.
The result for `CC(C)OC(=O)C(C(=O)OC(C)C)=C1SC=CS1` reads “inactive”; that for `CNC1CCCN(c2c(F)cc3c(=O)c(C(=O)O)cn(C4CC4)c3c2OC)C1` (stereo not given), “inactive”; that for `O[C@@H](CNC[C@H](O)[C@H]1CCc2cc(F)ccc2O1)[C@@H]1CCc2cc(F)ccc2O1`, 20.9 µM (active).
The result for `CN(C)CCc1c[nH]c2ccc(C[C@H]3COC(=O)N3)cc12` reads “inactive”.
The result for `COc1ncnc(NS(=O)(=O)c2ccc(N)cc2)c1OC` reads “inactive”.
Regarding `CO[C@@]12[C@H](COC(N)=O)C3=C(C(=O)C(C)=C(N)C3=O)N1C[C@@H]1N[C@@H]12`, the Potency result is “inactive and 16.6 µM (active)”.
The result for `CO[C@@H]1[C@@H](OC(N)=O)[C@@H](O)[C@H](Oc2ccc3c(O)c(NC(=O)c4ccc(O)c(CC=C(C)C)c4)c(=O)oc3c2C)OC1(C)C` reads “inactive”.
The result for `Cc1ncc([N+](=O)[O-])n1CCO` reads “inactive”; that for `CC(C)Cn1cnc2c(N)nc3ccccc3c21`, “inactive”.
As for `O=C(O)CSCC(=O)NC1CCSC1=O` (stereo not given), the Potency entry was “inactive”.
For the compound `CC1=CC(=O)c2ccccc2C1=O`, the Potency result was “inactive”.
As for `CC(C)(Sc1cc(C(C)(C)C)c(O)c(C(C)(C)C)c1)Sc1cc(C(C)(C)C)c(O)c(C(C)(C)C)c1`, the entry is “inactive”; as for `NS(=O)(=O)c1cc2c(cc1Cl)NC(C(Cl)Cl)NS2(=O)=O` (stereo not given), “inactive”; as for `C[C@]12C=CC(=O)C=C1CC[C@@H]1[C@@H]2C(=O)C[C@@]2(C)[C@H]1CC[C@]2(O)C(=O)CO`, “inactive”.
Turning to `COc1cc(NCc2ccc3nc(N)nc(N)c3c2C)cc(OC)c1OC`, the Potency result was “inactive and 5.8 µM (active)”.
For `O=C(NCC1CN(c2ccc(N3CCOCC3=O)cc2)C(=O)O1)c1ccc(Cl)s1` (stereo not given), the Potency entry was “inactive”.
The result for `CC(=O)[C@H]1CC[C@H]2[C@@H]3CCC4=CC(=O)CC[C@]4(C)[C@H]3CC[C@]12C` reads 11.8 µM (active).
`C[C@@H](NCCCc1cccc(C(F)(F)F)c1)c1cccc2ccccc12`: the Potency result was “inactive and 20.6 µM (active)”.
In the case of `COC(c1ccccc1)(c1ccccc1)[C@H](Oc1nc(C)cc(C)n1)C(=O)O`, the Potency entry was “inactive”.
On to `COc1cc(NS(=O)(=O)c2ccc(N)cc2)nc(OC)n1`, for which the Potency entry is “inactive”.
